# Assay outcomes (PubChem)
# The list is not random: actives were taken first. Their share in the collection is about 17%.
# DT40 TDP1 CPT – growth inhibition of DT40 Tdp1-/-;hTDP1 cells with camptothecin (screen for TDP1 inhibitors). actives 12% (n = 420,000). chicken DT40 Tdp1-/-;hTDP1 cells + 20 nM CPT, ATP luminescence, 48 h. Potency, µM (doses to about 46.2 µM), for the others: at the top dose activity change, negative = growth inhibition, hits mostly inhibitors. AID 686979; further: on the % scale 0 is the no-effect control and ±100 the full control effect; nearly all actives have a fitted effect of over 55% in size
#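 Chicken DT40 Tdp1-/- cells complemented with human TDP1, 400 cells/well, exposed to compounds plus 20 nM camptothecin for at least 48 h at 37 C; viability read as ATP content by CellTiter-Glo luminescence.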
# TDP1 cell noCPT – qHTS for Inhibitors of human tyrosyl-DNA phosphodiesterase 1 (TDP1): qHTS in cells in absence of CPT. DT40 Tdp1-/- hTDP1 cells, no CPT, ATP luminescence, 48 h. Potency, µM (doses to about 46.2 µM), inactives show at the top dose activity change, negative = growth inhibition, hits mostly inhibitors. actives 15% (n = 420,000). AID 686978, 2013; further: on the % scale 0 is the no-effect control and ±100 the full control effect; nearly all actives have a fitted effect of over 55% in size
#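 Seeded 400 DT40-hTDP1 cells/well (vehicle DMSO, no 20 nM CPT); pinned compounds; ≥48 hr at 37 °C; CellTiter-Glo luminescence as viability measure.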
# HepG2 viability – HepG2 cytotoxicity, counter-screen for TGF-b inhibitors. actives 0.76% (n = 410,000). HepG2 CAGA-GFP viability, ATP luminescence, 18 h. Potency, µM (doses to about 46.1 µM), for the others: at the highest dose activity change, negative = cytotoxicity, actives largely listed as cytotoxic
#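 HepG2 CAGA-GFP cells (1000/well, DMEM with 1% FBS) received compound, then TGF-beta at 500 pg/mL final, and were incubated 18 hours at 37 degrees C. Viability was read by CellTiter-Glo luminescence. Media-only wells were set as complete cell-killing and DMSO as no toxicity.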
# HT1080NT lethal – kills 2HG-producing HT-1080-NT fibrosarcoma cells; HT-1080-NT fibrosarcoma viability, CellTiter-Glo ATP luminescence, 48 h; Potency, µM (series often up to 46.1 µM), without a hit: at the highest dose activity, negative = less viability, actives largely listed as cytotoxic; actives 1.6% (n = 360,000); AID 686970;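 further: NT is the 2HG producing partner of a matched IDH1 knockdown line; 0% = DMSO-treated cells and -100% = media-only wells without cells; nearly all actives have a fitted effect of over 55% in size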
#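 Read-out is CellTiter-Glo luminescence after 10 minutes at room temperature, following 48 hours' compound treatment of HT-1080-NT cells (750 cells/well, RPMI, 5% FBS, 37 degrees C).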
# TGFb SMAD3 inh – TGF-b pathway inhibition; AID 588855; HepG2 CAGA-GFP TGF-b/SMAD3 reporter, GFP fluorescence, 18 h; TGF-beta stimulated, 500 pg/mL final; actives 1.2% (n = 410,000); Potency, µM (doses to about 46.1 µM), without a hit: at the top dose activity, negative = inhibition, most hits filed as inhibitors; further: on the % scale 0 is the no-effect control and ±100 the full control effect; nearly all actives have a fitted effect of over 65% in size
#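 Inhibition of TGF-beta-driven CAGA-GFP reporter expression in HEPG2 cells is measured by cellular GFP fluorescence after 18 h stimulation with 500 pg/mL recombinant TGF-beta in 1% FBS medium at 37 degrees C.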
# HT1080 IDH1KD tx – kills HT-1080 cells with IDH1 knockdown. HT-1080 IDH1 knockdown viability, ATP luminescence, 48 h. Potency, µM (titrated, usually from 46.1 µM), inactives show at the top dose activity, negative = toxicity, actives largely listed as cytotoxic. actives 2% (n = 360,000). AID 686971;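 further: 0% = DMSO wells and -100% = cell-free medium wells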
#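 Viability of IDH1-knockdown HT-1080 fibrosarcoma cells was assessed by CellTiter-Glo after 48 h at 37 °C with titrated compound; concentration-effect curves were classified by fit quality and response size.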
# Numbers without * were called inactive; i = inactive; ? = inconclusive; / = no result given; [ ] = remark or other dose. The call rests on the fitted dose curve; in most records, active means well fitted curve in the direction sought with a large enough effect; inconclusive means small, poorly fitted or top-dose-only effect, or another doubt; inactive means no such curve, though single readings can be large; an effect the other way counts as inactive or inconclusive. Potency means the concentration at half of the fitted maximal effect.
SMILES,DT40 TDP1 CPT,TDP1 cell noCPT,HepG2 viability,HT1080NT lethal,TGFb SMAD3 inh,HT1080 IDH1KD tx
CCOC(=O)NC1(NCC(C)C)Oc2ccccc2O1,?,-24.7%,-38.3%,?,-19.3%,-28.7%
CCOc1ccccc1NC(=O)NCc1noc2ccc(C)cc12,?,?,-18.0%,/,4.4%,/
CC(C)Oc1ccc(CNS(=O)(=O)c2cnc(N)nc2)cc1,-11.0%,-2.4%,1.1%,/,3.2%,/
Cc1ccc(-n2c(SCC(=O)NCc3ccc(F)cc3)nc3c([nH]c4ccccc43)c2=O)cc1,18.4µM*,23.1µM*,-0.2%,/,-18.4%,/
CCN(CC)CCNC(=O)c1ccc(NC(=O)/C=C/c2ccc3ccccc3n2)cc1,?,?,-49.4%,-10.8%,0.0%,-25.1%
CCCCN1C(=N)N([C@@H](C)CN2CCC[C@H]2CN2C(N)=NC[C@@H]2Cc2ccccc2)C[C@H]1Cc1ccccc1,?,?,-0.8%,10.7%,17.6%,3.2%
O=C1CC(N2CCC(O)(c3ccc(Cl)cc3)CC2)C(=O)N1Cc1ccc(N2CCCC2=O)cc1 (stereo unspecified),?,14.6µM*,-12.3%,-14.4%,-7.1%,-15.1%
O=C(CCc1nnc(-c2ccc3c(c2)OCO3)o1)NCCc1ccccc1F,16.4µM*,?,3.1%,-29.9%,6.7%,?
C/C(=N\NC(=O)c1ccc(Cl)c(Cl)c1)c1ccccn1,0.411µM*,0.517µM*,-5.2%,?,?,1.84µM*
Cc1ccccc1NC(=O)CN1CCN(c2ccc(F)cc2)CC1,?,?,0.0%,-10.9%,-8.6%,-5.3%
COc1cccc(-c2nnc(Nc3nc4c(F)cccc4s3)o2)c1,20.6µM*,23.1µM*,-34.9%,7.94µM*,?,6.31µM*
O=C(Nc1ccc(F)cc1)c1ccc(C(=O)N2CCCC(O)C2)cc1 (stereo unspecified),?,?,-21.5%,16.9%,-1.0%,7.2%
COc1ccc(-c2nnc(SCCOc3ccccc3C)o2)cc1OC,?,18.4µM*,-15.3%,/,-0.3%,/
CN(Cc1ccccc1)C(=O)c1ccc([N+](=O)[O-])o1,23.1µM*,?,20µM*,-10.4%,?,0.5%
Cc1ccc(-n2ncc(C(=O)NCCc3c[nH]c4ccccc34)c2C2CCN(C(=O)OC(C)(C)C)CC2)cc1C,16.4µM*,?,-24.1%,/,?,/
CCOC(=S)SCC(=O)N1CCc2cc(OC)ccc2C1C1C(=O)CCCC1=O (stereo unspecified),?,18.4µM*,-1.4%,?,?,23.1µM*
CCCCCC(=O)NNC(=S)NC(=O)c1ccccc1[N+](=O)[O-],?,?,-44.8%,-26.9%,82.1%,?
CCCCN1C(=N)N([C@@H](CCC)CN2CCC[C@H]2CN2C(N)=NC[C@@H]2Cc2ccccc2)C[C@H]1[C@H](C)CC,13µM*,11.6µM*,-1.6%,4.7%,13.6%,-8.2%
CCc1nc2c(OCc3ccccc3)cccn2c1N(Cc1ccccc1)C(C)=O,18.4µM*,?,-3.0%,-7.0%,-16.2%,-13.8%
Cn1c(=O)c2c(c3ccccc31)OC(=O)CC2c1ccc(C(F)(F)F)cc1 (stereo unspecified),26.2%,-9.3%,5.0%,/,-2.5%,/
CC(NC(=O)C(Cc1ccccc1)=NO)c1ccccc1 (stereo unspecified),20.6µM*,23.1µM*,-17.0%,0.1%,-2.0%,-0.1%
CCOC(=O)c1ccc(S(=O)(=O)NCC(c2ccc(N(C)C)cc2)c2c[nH]c3ccccc23)cc1 (stereo unspecified),?,?,-15.5%,?,?,?
Nc1c(C(=O)Nc2cccc(Cl)c2Cl)sc2nc(-c3cccnc3)ccc12,?,?,-8.4%,-6.6%,0.0%,-13.9%
CC(=O)N1c2ccccc2C(C)(c2ccccc2)CC1(C)C (stereo unspecified),?,?,-47.0%,-4.4%,0.0%,?
CC1CCCN(CCCOc2ccccc2-c2ccccc2)C1 (stereo unspecified),?,23.1µM*,-4.3%,?,?,?
SMILES,DT40 TDP1 CPT,TDP1 cell noCPT,HepG2 viability,HT1080NT lethal,TGFb SMAD3 inh,HT1080 IDH1KD tx
CC(=O)c1ccc(Nc2nc3ccccc3nc2NS(=O)(=O)c2cccs2)cc1,14.6µM*,9.2µM*,-17.3%,-0.1%,-5.1%,-2.3%
Cn1c(O)c(C2=c3ccccc3=NC2=O)[nH]c1=S,-20.2%,-23.3%,-13.1%,-8.8%,?,-9.2%
Cc1cccc(OCCCCn2c(CO)nc3ccccc32)c1,?,?,-12.4%,-10.5%,-14.3%,-4.7%
COc1cc(C(=O)Nc2ccccc2-c2nc(-c3ccccc3)no2)cc(OC)c1OC,-19.6%,-25.9%,3.4%,/,1.5%,/
Cc1nn(-c2ccc(F)cc2)c(-n2cccc2)c1C(=O)NCCCN1CCN(c2cccc(Cl)c2)CC1,/,/,17.8µM*,/,11.2µM*,/
Cc1sc2nc(C3CC3)nc(N3CCN(C(=O)c4ccccc4F)CC3)c2c1C,?,?,3.4%,-17.0%,?,?
CC(C)(C)c1cc[n+](C2=C([O-])c3ccccc3C(=O)/C2=N\S(=O)(=O)c2ccccc2)cc1,?,23.1µM*,i,?,14.1µM*,20.6µM*
CCOc1ccc(NC(=O)Cn2cc(C(=O)c3ccc(CC)cc3)c(=O)c3cc(C)ccc32)cc1,-12.4%,-24.3%,-0.5%,/,2.0%,/
COc1ccc(C(=O)NCC(=O)Nc2ccc(-c3ccccc3)cc2)cc1,-13.5%,?,-3.0%,-2.9%,0.4%,1.6%
CCc1nc2c(OCc3ccc(F)cc3)cccn2c1N(C)C(=O)c1ccco1,-18.1%,?,-17.5%,-0.2%,-13.2%,16.4%
